RORg inh: blocks mouse ROR gamma transcriptional activity. Drosophila S2 Gal4-RORgamma UAS-luciferase reporter, 20 h. actives 5.4% (n = 310,000). P51450. AID 2551. Potency, µM (doses to about 53.6 µM), hits mostly inhibitors; further: nearly all actives have a fitted effect of over 60% in size
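A Gal4/UAS one-hybrid system in insect cells: metallothionein-promoter Gal4–ROR gamma fusion plus Photinus luciferase reporter. Copper sulfate 700 uM final, 20 hr ambient incubation, luminescent detection after 10 min with reagent.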
DT40 TDP1 CPT: DT40-hTDP1 cell growth loss with CPT; AID 686979; Potency, µM (titrated, usually from 46.2 µM), hits mostly inhibitors; chicken DT40 Tdp1-/-;hTDP1 cells + 20 nM CPT, ATP luminescence, 48 h; actives 12% (n = 420,000); further: nearly all actives have a fitted effect of over 55% in size
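Chicken DT40 Tdp1-/- cells complemented with human TDP1, 400 cells/well, exposed to compounds plus 20 nM camptothecin for at least 48 h at 37 C; viability read as ATP content by CellTiter-Glo luminescence.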
Gal4-VP16 FLuc: inhibits Gal4-VP16 luciferase reporter, ROR gamma counter-screen. actives 3.5% (n = 310,000). Drosophila S2 Gal4-VP16 UAS-luciferase, luminescence, 20 h. AID 2546. Potency, µM (doses to about 53.6 µM), usual class: inhibitors;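 further: Gal4-VP16 expression switched on by copper sulfate through the metallothionein promoter; nearly all actives have a fitted effect of over 50% in size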
DT40 TDP1 no CPT: qHTS for Inhibitors of human tyrosyl-DNA phosphodiesterase 1 (TDP1): qHTS in cells in absence of CPT. Potency, µM (doses to about 46.2 µM), actives largely listed as inhibitors. AID 686978, 2013. DT40 Tdp1-/- hTDP1 cells, no CPT, ATP luminescence, 48 h. actives 15% (n = 420,000); further: nearly all actives have a fitted effect of over 55% in size
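Camptothecin absent (DMSO only). Human TDP1-complemented DT40 knockout cells, 400 cells/well, 37 °C for minimum 48 hr; ATP measured via CellTiter-Glo, 30 min dark incubation, luminescence.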
TDP1 inh: TDP1 (human) enzyme inhibition. recombinant TDP1, AlphaScreen DNA substrate cleavage. Potency, µM (highest dose often 130 µM), most hits filed as inhibitors. actives 0.28% (n = 350,000); further: nearly all actives have a fitted effect of over 40% in size
Target sequence (Q9NUW8 whole entry, looked up): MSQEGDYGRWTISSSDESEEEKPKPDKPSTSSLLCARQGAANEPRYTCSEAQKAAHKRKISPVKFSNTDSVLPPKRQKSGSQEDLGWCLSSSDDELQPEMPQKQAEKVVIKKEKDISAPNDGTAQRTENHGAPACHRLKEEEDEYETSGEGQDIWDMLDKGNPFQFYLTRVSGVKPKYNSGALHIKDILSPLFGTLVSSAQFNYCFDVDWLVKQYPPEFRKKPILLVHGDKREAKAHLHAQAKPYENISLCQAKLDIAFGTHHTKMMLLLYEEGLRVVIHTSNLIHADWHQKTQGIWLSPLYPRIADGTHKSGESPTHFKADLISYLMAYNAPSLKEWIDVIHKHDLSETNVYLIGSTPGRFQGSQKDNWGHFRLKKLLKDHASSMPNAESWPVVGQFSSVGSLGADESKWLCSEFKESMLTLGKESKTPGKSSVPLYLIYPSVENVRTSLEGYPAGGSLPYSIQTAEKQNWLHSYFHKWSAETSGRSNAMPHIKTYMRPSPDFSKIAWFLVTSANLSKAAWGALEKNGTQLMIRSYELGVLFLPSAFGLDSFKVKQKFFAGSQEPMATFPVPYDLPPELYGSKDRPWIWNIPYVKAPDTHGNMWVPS
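Signal: AlphaScreen proximity between streptavidin donor and anti-FITC acceptor beads on intact substrate. Reaction: Tdp1 1 nM, substrate 15 nM final, 5 min RT after 15 min compound preincubation.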
Each line names hits and unclear results; the compound was inactive in the other large screens. Sampled rows, rich in hits. Any-hit rate of the full collection: about 19%. The call rests on the fitted dose curve; in most records, active means well fitted curve in the direction sought with a large enough effect; inconclusive means small, poorly fitted or top-dose-only effect, or another doubt; inactive means no such curve, though single readings can be large; an effect the other way counts as inactive or inconclusive.

Cc1ccc2cc(CN(CC(C)C)S(=O)(=O)c3ccccc3)c(=O)[nH]c2c1	DT40 TDP1 CPT inconclusive, DT40 TDP1 no CPT inconclusive
COc1ccc(C2SCCN2C(=S)Nc2ccc(Cl)cc2)cc1 (stereo not given)	RORg inh 13µM, Gal4-VP16 FLuc inconclusive
O=C(CCc1ccccc1)NC(=S)Nc1cccc(Br)c1	RORg inh 11µM, Gal4-VP16 FLuc inconclusive
NNC(=O)c1ccc([N+](=O)[O-])c(CS(=O)(=O)c2ccc(Cl)cc2)c1	RORg inh inconclusive, DT40 TDP1 no CPT inconclusive
Cc1ccc(N2CN(CCc3ccccc3)CNC2=S)cc1	RORg inh 5µM, Gal4-VP16 FLuc 13µM
COc1cc(NC(=S)NC(=O)CCc2ccccc2)cc(OC)c1	RORg inh 0.56µM, DT40 TDP1 CPT inconclusive, Gal4-VP16 FLuc 7.1µM, DT40 TDP1 no CPT inconclusive
Cc1cccc(NC(=O)c2cc(-c3ccc(C)s3)nc3ccccc23)n1	DT40 TDP1 CPT 18µM, DT40 TDP1 no CPT 13µM
COc1ccc(Nc2nc(Nc3ccc(OC)cc3OC)nc(N3CCOCC3)n2)c(OC)c1	DT40 TDP1 CPT 14.6µM, DT40 TDP1 no CPT 13µM (no result: RORg inh, Gal4-VP16 FLuc, TDP1 inh)
COc1ccc(CC(=O)NNc2ncnc3c2cnn3-c2ccc(C)cc2)cc1	Gal4-VP16 FLuc inconclusive
CC#CC(=O)N1CCCC(C(=O)c2ccc(SC)cc2)C1 (stereo not given)	DT40 TDP1 CPT inconclusive, DT40 TDP1 no CPT inconclusive (no result: TDP1 inh)
Clc1ccc(N=c2ssnc2Cl)nc1	RORg inh 10µM, DT40 TDP1 CPT 3.3µM, DT40 TDP1 no CPT 2.6µM
Cc1ccc(-c2nnn(CC(=O)N(c3ccccc3)C(C(=O)NC3CCCC3)c3ccncc3)n2)o1 (stereo not given)	none (no result: TDP1 inh)
CCC1CCCCN1S(=O)(=O)c1ccc(NC(=O)C2CCN(C(=O)c3ccco3)CC2)cc1 (stereo not given)	DT40 TDP1 no CPT inconclusive (no result: TDP1 inh)
COc1ccc(CN2C(=O)c3ccccc3C(/C=N\OCc3ccc(F)cc3)C2=O)cc1 (stereo not given)	DT40 TDP1 CPT inconclusive, DT40 TDP1 no CPT 8.2µM
CC(C)C(=O)Nc1nnc(S(=O)(=O)N2CCCc3ccccc32)s1	none (no result: TDP1 inh)
COC(=O)Cn1c(=O)c2c(nc3n2CCCN3CCc2ccccc2)n(C)c1=O	DT40 TDP1 no CPT inconclusive (no result: TDP1 inh)
COc1cccc(-c2oc3ccccc3c(=O)c2O)c1	RORg inh 6.3µM, DT40 TDP1 CPT 27µM, Gal4-VP16 FLuc 7.9µM, DT40 TDP1 no CPT 27µM
C[Si](C)(C)C#Cc1ccccc1NC(=S)Nc1ccccc1	RORg inh 14µM, Gal4-VP16 FLuc inconclusive (no result: DT40 TDP1 CPT, DT40 TDP1 no CPT)
COc1cc(/C=N/NC(=O)COc2cc(C)cc(C)c2)ccc1OS(=O)(=O)c1ccc(C)cc1	DT40 TDP1 CPT 16µM, DT40 TDP1 no CPT 6.5µM
COc1cccc(CNC(=O)Cc2ccc(NC(=O)N3CCCCc4ccccc43)cc2)c1OC	DT40 TDP1 no CPT 18µM (no result: RORg inh, Gal4-VP16 FLuc)
CCc1nc(N)nc(N)c1-c1ccc(Cl)c([N+](=O)[O-])c1	DT40 TDP1 CPT 0.18µM, DT40 TDP1 no CPT 0.052µM (no result: RORg inh, Gal4-VP16 FLuc, TDP1 inh)
CC(C)CC(=O)NC(=S)Nc1ccccn1	DT40 TDP1 CPT inconclusive, Gal4-VP16 FLuc 20µM
CC(C(=O)N1CCc2ccccc21)N1CCc2ccccc2C1 (stereo not given)	DT40 TDP1 CPT inconclusive, DT40 TDP1 no CPT inconclusive
CCOC(=O)C1(CCCc2ccccc2)CCN(Cc2cnn(C)c2)CC1	DT40 TDP1 CPT inconclusive, DT40 TDP1 no CPT inconclusive
Cc1nnc(SCC(=O)Nc2sccc2C#N)n1Cc1ccccc1	RORg inh inconclusive
C=CCOc1c(CNc2nccs2)cccc1OCC	RORg inh 11µM, Gal4-VP16 FLuc inconclusive
CCOc1ccc(-c2oc3ccccc3c(=O)c2O)cc1OCC	DT40 TDP1 CPT inconclusive, DT40 TDP1 no CPT inconclusive (no result: RORg inh, Gal4-VP16 FLuc)
COc1ccc(-c2oc3ccccc3c(=O)c2O)cc1OC	RORg inh 6.3µM, Gal4-VP16 FLuc inconclusive
CNC(=O)NC(=O)Cn1cnc2sc(-c3ccccc3)cc2c1=O	none
O=C(NCc1cccs1)c1cnc2ccccn2c1=O	none
Cc1ccc(C(C(=O)NCc2ccco2)N(C(=O)CNC(=O)c2cccs2)c2c(C)cccc2C)cc1 (stereo not given)	RORg inh inconclusive, DT40 TDP1 CPT inconclusive, Gal4-VP16 FLuc 16µM, DT40 TDP1 no CPT inconclusive
Cc1cc(NC(=O)Cn2c(=O)n(Cc3ccccc3)c(=O)c3ccccc32)no1	RORg inh inconclusive, Gal4-VP16 FLuc inconclusive
C=CCOc1ccc(CNc2nccs2)cc1OCC	DT40 TDP1 CPT inconclusive, DT40 TDP1 no CPT inconclusive
CCC(C)OC(=O)C1=C(C)NC(=O)CC1c1ccccc1OC (stereo not given)	DT40 TDP1 CPT 8.2µM, DT40 TDP1 no CPT 10µM
Cc1cccc(NC(=O)CN(C)S(=O)(=O)c2cccc3cccnc23)c1	DT40 TDP1 CPT inconclusive
Cc1ccccc1NC(=O)CCN1CCN(Cc2ccccc2)CC1	none
